# Hits are enriched below; roughly 19% of the tested compounds scored in any of these assays.
# HT1080NT lethal: kills 2HG-producing HT-1080-NT fibrosarcoma cells. HT-1080-NT fibrosarcoma viability, CellTiter-Glo ATP luminescence, 48 h. Potency, µM (series often up to 46.1 µM), for inactives: at the highest dose activity, negative = less viability, usual class: cytotoxic. actives 1.6% (n = 360,000). AID 686970;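 also: NT is the 2HG producing partner of a matched IDH1 knockdown line; potency is read from the fitted curve at half-maximal effect; 0% = DMSO-treated cells and -100% = media-only wells without cells; nearly all actives have a fitted effect of over 55% in size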
#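 HT-1080-NT fibrosarcoma cells (2HG-overproducing), 750 cells/well in RPMI with 5% FBS, dosed after 2 h and incubated 48 h at 37C. CellTiter-Glo luminescence normalized to DMSO and no-cell wells; concentration-response curves fitted and classed.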
# IL-1B inflam inh: inflammasome signaling inhibition, IL-1 beta readout; activity change, % at 57.5 µM; actives 4.7% (n = 360,000); THP-1 LPS/ATP IL-1B secretion, AlphaLISA, 16 h; hits give low values; AID 743279; in the data active = activity change below about -50%; inconclusive = mostly about -30% to -49%
#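 Secreted IL-1B measured by AlphaLISA bead assay after 16 h compound exposure of THP-1 cells; compounds (final up to 57.5 uM) added 1 h before LPS (250 ng/mL) and ATP (1.25 mM) stimulation; lower signal means less secretion.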
# DT40 TDP1 CPT: DT40-hTDP1 cell growth loss with CPT; AID 686979; Potency, µM (series often up to 46.2 µM), for the others: at the highest dose activity change, negative = growth inhibition, usual class: inhibitors; actives 12% (n = 420,000); chicken DT40 Tdp1-/-;hTDP1 cells + 20 nM CPT, ATP luminescence, 48 h; also: potency is read from the fitted curve at half-maximal effect; nearly all actives have a fitted effect of over 55% in size
#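 Chicken DT40 Tdp1-/- cells stably complemented with human TDP1 were seeded at 400 cells/well in medium containing 20 nM camptothecin, exposed to pin-transferred compounds, and grown at 37 °C for at least 48 hr. Viability was read as ATP luminescence.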
# TDP1 cell noCPT: qHTS for Inhibitors of human tyrosyl-DNA phosphodiesterase 1 (TDP1): qHTS in cells in absence of CPT. DT40 Tdp1-/- hTDP1 cells, no CPT, ATP luminescence, 48 h. Potency, µM (titrated, usually from 46.2 µM), for inactives: at the top dose activity change, negative = growth inhibition, usual class: inhibitors. actives 15% (n = 420,000); also: potency is read from the fitted curve at half-maximal effect; nearly all actives have a fitted effect of over 55% in size
#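 A cellular qHTS used chicken DT40 cells lacking endogenous Tdp1 but carrying stably transfected human TDP1. Compounds were applied without camptothecin, and cell growth kinetics were judged by ATP-dependent luminescence after ≥48 hr.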
# HT1080 IDH1KD tx: toxicity to HT-1080 IDH1 knockdown cells (counter line); actives 2% (n = 360,000); AID 686971; HT-1080 IDH1 knockdown viability, ATP luminescence, 48 h; Potency, µM (series often up to 46.1 µM), for the others: at the highest dose activity, negative = toxicity, hits mostly cytotoxic;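 also: potency is read from the fitted curve at half-maximal effect; 0% = DMSO wells and -100% = cell-free medium wells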
#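 Using the IDH1-knockdown HT-1080 line run in the same batch and compound series as the NT line, viability after 48 h at 37 °C was determined by CellTiter-Glo luminescence and expressed as % activity.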
# The depositor's hits bear a star; i = inactive; ? = inconclusive; nt = no result given; [ ] = another dose, or the depositor's remark. Unless noted, calls follow the shape of the dose curve; as a rule, active = well fitted curve in the direction sought with a large enough effect; inconclusive = small, poorly fitted or top-dose-only effect, or another doubt; inactive = no such curve, though single readings can be large; an effect the other way counts as inactive or inconclusive. Unless noted, % is scaled to controls: 0 for no effect and ±100 for the full control effect.
SMILES,HT1080NT lethal,IL-1B inflam inh,DT40 TDP1 CPT,TDP1 cell noCPT,HT1080 IDH1KD tx
O=C(Nc1ccc2nc(-c3ccc4nc[nH]c4c3)[nH]c2c1)c1cccs1,-20.2%,-21.3,-24.8%,?,-26.6%
Cc1ccc(-n2nc(C(=O)Nc3ccc(Br)cc3C)c(=O)n(C)c2=O)cc1,nt,nt,-15.5%,-15.2%,nt
CC(NS(=O)(=O)c1ccccc1)C(c1cccs1)N1CCOCC1 (stereo not given),0.4%,3.5,-2.6%,4.0%,12.1%
COCCN(Cc1ccccc1)C(=O)C1CCN(C(=O)Nc2ccccc2)CC1,5.2%,-5.8,4.1%,-1.5%,-1.8%
CCn1c(=O)c2ccccc2n(Cc2cccc([N+](=O)[O-])c2)c1=O,-3.7%,-50.3*,1.8%,?,-4.3%
COC(=O)Cn1c(C(=O)N(C)C)cc2c1C[C@H]1CN(C(=O)c3ccccc3)[C@@](Cc3ccc(F)cc3)(C(=O)OC)[C@@H]21,4.4%,25.7,?,?,-13.5%
Cc1cc(C)c2c(n1)nn1c(C)c(CCC(=O)Nc3cccc(C)c3C)c(C)nc21,nt,nt,7.31µM*,7.31µM*,nt
COc1cc(CNCCc2ccccc2)cc(Br)c1OCC(=O)Nc1ccccc1C,?,-67.3*,?,25.9µM*,-12.5%
C[C@H](CN1CCCC1)C(=O)c1ccc(C(F)(F)F)cc1,nt,nt,6.4%,-3.6%,nt
COC(=O)CCC[C@H]1CC2(C[C@H](CCCO[Si](C)(C)C(C)(C)C)N1C(=O)OC(C)(C)C)OCCO2,3.6%,45.0,?,18.4µM*,-1.1%
COC(=O)C1=CN(c2ccc(F)cc2)C=C(C(=O)OC)C1c1ccc(O)cc1,-13.4%,?,6.0%,16.4µM*,?
COc1ccc(NC(=O)CN2CCN(S(=O)(=O)N3CCCCCC3)CC2)cc1,0.3%,-6.9,1.8%,-13.3%,1.6%
CCOc1ccc(CN2CCN(S(=O)(=O)c3ccc(NC(C)=O)cc3)CC2)cc1,-10.6%,-16.9,?,14.6µM*,-29.7%
O=C(C[n+]1ccc(/C=C/c2ccccc2)cc1)c1ccc2c(c1)OCCO2,?,-94.3*,?,9.2µM*,16.4µM*
COc1ccc(Nc2ncc3c(n2)CCN(Cc2cccc(F)c2F)C3)c(OC)c1,nt,nt,25.9µM*,20.6µM*,nt
COC(=O)CSc1ccc(-c2nc3ccc(C)cc3[nH]2)cn1,-1.1%,-89.6*,-28.0%,?,13.8%
CCc1ccccc1NC(=O)N1CCN(Cc2nc3ccc(C)cc3o2)CC1,nt,nt,-3.8%,-13.1%,nt
Cc1cccc(C(=O)CC(=O)c2cc(Cl)ccc2O)c1,?,74.9,3.26µM*,4.11µM*,?
Cc1cc(O)c(C(=O)/C=C/c2ccc(Cl)cc2)c(=O)o1,-0.5%,?,?,?,7.0%
C[C@@H]1COC(=O)[C@@H](CC(=O)OC(C)(C)C)C/C=C\C[C@@H](CC(=O)N(CCO)Cc2ccccc2)C(=O)N1,1.3%,-12.7,-7.1%,-22.4%,-0.4%
Oc1ccc(C[C@H]2CN([C@@H](Cc3ccccc3)CN3CCCC3CN3C(=S)NC[C@@H]3Cc3ccccc3)C(=S)N2CCc2ccccc2)cc1 (stereo not given in full),-6.9%,8.5,20.6µM*,16.4µM*,6.4%
COC(=O)C1=CN(c2c(C)cc(C)cc2C)C(N)=C(C#N)C1c1ccccc1 (stereo not given),-29.5%,-13.1,?,?,-29.2%
COc1cccc(-c2ncc3ccccc3c2COC(=O)c2ccc(C(C)(C)C)cc2)c1,-14.7%,15.3,?,?,?
CCc1ccc(NC(=O)C(=O)NCCOc2ccccc2Cl)cc1,?,14.6,16.4µM*,23.1µM*,-27.4%
Nc1ccc(S(=O)(=O)c2ccc(N3CCOCC3)c(N)c2)cc1,-1.6%,?,-22.6%,20.6µM*,-19.7%
SMILES,HT1080NT lethal,IL-1B inflam inh,DT40 TDP1 CPT,TDP1 cell noCPT,HT1080 IDH1KD tx
COc1ccc(-c2nc(-c3cccs3)c(-c3cccs3)[nH]2)cc1OC,-14.9%,?,?,16.4µM*,?
CCc1ccc(N2CCN(C(=O)c3ccc(OC)c(OC)c3)CC2)cc1,9.2%,0.0,?,13µM*,-3.5%
CNc1cncc(-c2ccc(OCCCN(C)C)nc2)n1,12.3%,-6.1,-3.4%,4.9%,0.9%
COc1ccc(C)cc1NC(=O)c1cc2c(=O)n3cccc(C)c3nc2s1,nt,nt,1.8%,-2.8%,nt
O=C(Nc1ccc(Cl)cc1)c1ccc(-n2cncn2)c([N+](=O)[O-])c1,21.5%,0.0,?,16.4µM*,0.0%
CC[C@]1(O)C[C@@H]2CN(CCc3c([nH]c4ccccc34)[C@](C(=O)OC)(c3cc4c(cc3OC)N(C=O)[C@H]3[C@@](O)(C(=O)OC)[C@H](C(=O)OC)[C@@]5(CC)C=CCN6CC[C@]43[C@H]65)C2)C1,nt,nt,0.0266µM*,0.0188µM*,nt
COc1ccccc1CNC(=O)C(=O)NCC(c1ccco1)N1CCOCC1 (stereo not given),2.4%,0.0,-13.6%,14.8%,-2.8%
COc1ccc(NC(=O)CC23CC4CC(C2)CC(n2nnc(C)n2)(C4)C3)cc1,21.1%,43.6,-16.0%,?,4.2%
CCCCC[C@@H]1C=C(C(=O)O)[C@H](c2ccc3c(c2)OCO3)N1S(=O)(=O)c1ccc(C)cc1,-8.6%,49.5,14.1%,-7.2%,-9.4%
O=C1CC(C(=O)N2CCc3ccccc32)CN1c1ccc(F)cc1 (stereo not given),0.0%,-5.3,?,?,2.8%
COc1ccc([C@H]2CC(=O)C=C(c3cccc(C(C)C)c3)C2)cc1OC,-16.3%,-50.6*,20.6µM*,16.4µM*,-2.4%
COc1ccc(CCNC(=O)c2cc(=O)c3ccc(C)cc3o2)cc1OC,-1.6%,11.9,?,20.6µM*,-9.2%
Cc1ccccc1CC1(CO)CCCN(Cc2ccccc2Cl)C1 (stereo not given),-21.2%,15.9,1.4%,-17.2%,?
COc1ccc(-n2nc3c(N4CCC(C(=O)NCC(C)c5ccccc5)CC4)nnc(C)c3c2C)cc1 (stereo not given),?,-95.5*,?,?,?
Cc1ccc(C)c(N(CC(=O)NC2CCCC2)C(=O)c2oc(C(C)(C)C)cc2C)c1,?,?,8.2µM*,9.2µM*,?
Cc1ccc(OCC(=O)Nc2cccnc2Cl)cc1C,15.8%,1.0,-3.3%,-24.7%,15.2%
CC(C)(C)c1ccc(-n2ncc3c2CCCC3NC(=O)CCC2=NNC(=O)CC2)cc1 (stereo not given),-12.6%,3.7,9.2µM*,3.26µM*,-6.4%
O=C(CN1CCN(S(=O)(=O)c2ccccc2)CC1)Nc1ccc([N+](=O)[O-])cc1,?,6.0,18.4µM*,11.6µM*,?
CCOc1ccccc1NC(=O)COC(=O)COc1c(Cl)cc(Cl)c2ccc(C)nc12,-12.2%,14.9,-17.3%,0.4%,-7.6%
CSc1cccc(NC(=O)Nc2ccccc2C(N)=O)c1,-5.1%,-3.7,-28.5%,?,-3.3%
OC[C@@H]1CN(Cc2cccs2)C[C@H](n2cnc3c(NCc4ccco4)ncnc32)O1,?,0.0,0.9%,-8.3%,0.0%

# Screening data deposited in PubChem BioAssay by National Center for Advancing Translational Sciences (NCATS).
